Measurements published in PubChem BioAssay AID1159580 (chemical genetic matrix, 2015).
Values joined by “and” are separate entries in the source; they are usually repeats but may differ in a detail not shown here. Equal entries are not always repeated. The whole screen tested about 5,500 compounds, of which about 2,000 (36%) were called active. Another 18% or so got no clear call; they are omitted. Rule as the data show it: active = normalized growth mostly below about 0.91 (no sharp cut-off); inconclusive = no clear call, values can overlap the other calls; inactive = mostly above about 0.92. The list shows a part of the results.

Experiment: chemical genetic growth profiling, strain panel (AID 1159580);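 also: tested at 20 µM; growth read once vehicle control cultures reached saturation at 30 °C; 1 = growth at the plate median or of vehicle wells; lower values mean less growth of the strain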
Conditions: S. cerevisiae deletion strains, growth OD

Measured: normalized growth

NC1(C(=O)O)CCCC1
inactive: locus YAL013W, strain DEP1, active compounds read low 1 | locus YAL021C, strain ccr4, active compounds read low 1.01 | locus YAL026C, strain drs2, active compounds read low 1.02 | locus YAL030W, strain snc1, active compounds read low 1.02 | locus YBL061C, strain skt5, active compounds read low 1.01 | locus YBR009C, strain hhf1, active compounds read low 1 | locus YBR021W, strain FUR4, active compounds read low 0.989 | locus YBR023C, strain chs3, active compounds read low 1.02 | locus YBR171W, strain sec66, active compounds read low 1.03 | locus YBR229C, strain ROT2, active compounds read low 1.01 | locus YBR231C, strain swc5, active compounds read low 1.02 | locus YBR279W, strain paf1, active compounds read low 1.01 | locus YCL011C, strain gbp2, active compounds read low 1.02 | locus YCL016C, strain dcc1, active compounds read low 1.01 | locus YCL029C, strain bik1, active compounds read low 1.02 | locus YCL061C, strain MRC1, active compounds read low 1.02 | locus YCL069W, strain vba3, active compounds read low 1.02 | locus YCR088W, strain abp1, active compounds read low 1.02 | locus YDL005C, strain med2, active compounds read low 1.01 | locus YDL035C, strain GPR1, active compounds read low 1.01 | locus YDL040C, strain nat1, active compounds read low 1.01 | locus YDL074C, strain BRE1, active compounds read low 1.02 | locus YDL101C, strain DUN1, active compounds read low 1 | locus YDL134C, strain PPH21, active compounds read low 0.998 | locus YDL185W, strain tfp1, active compounds read low 0.989 | locus YDL192W, strain arf1, active compounds read low 0.998 | locus YDR001C, strain nth1, active compounds read low 1.02 | locus YDR069C, strain doa4, active compounds read low 1.03 | locus YDR101C, strain arx1, active compounds read low 1.01 | locus YDR137W, strain rgp1, active compounds read low 1 | locus YDR150W, strain NUM1, active compounds read low 1.01 | locus YDR159W, strain sac3, active compounds read low 0.995 | locus YDR162C, strain NBP2, active compounds read low 1.01 | locus YDR195W, strain ref2 1.03 | locus YDR297W, strain sur2, active compounds read low 1.01 | locus YDR318W, strain mcm21, active compounds read low 0.996 | locus YDR334W, strain swr1, active compounds read low 1.01 | locus YDR335W, strain msn5, active compounds read low 1.01 | locus YDR388W, active compounds read low 0.998 | locus YDR392W, strain spt3, active compounds read low 1.01 | locus YDR502C, strain sam2, active compounds read low 0.99 | locus YEL003W, strain gim4, active compounds read low 1.02 | locus YEL037C, strain rad23, active compounds read low 1.02 | locus YEL061C, strain CIN8 (second series), active compounds read low 1.02 | locus YEL061C, strain CIN8, active compounds read low 1.01 | locus YER015W, strain faa2, active compounds read low 1.02 | locus YER016W, strain bim1, active compounds read low 1.01 | locus YER110C, active compounds read low 1 | locus YER111C, strain swi4, active compounds read low 1.03 | locus YER155C, strain BEM2 (second series), active compounds read low 1.07 | locus YER155C, strain BEM2, active compounds read low 0.997 | locus YER167W, strain BCK2, active compounds read low 1.01 | locus YFR010W, strain ubp6, active compounds read low 1.02 | locus YGL078C, strain dbp3, active compounds read low 0.989 | locus YGL086W, strain mad1, active compounds read low 0.994 | locus YGL167C, strain pmr1, active compounds read low 1.01 | locus YGL173C, strain kem1, active compounds read low 1.02 | locus YGL227W, strain vid30, active compounds read low 1.02 | locus YGL240W, strain doc1, active compounds read low 1.04 | locus YGL248W, strain PDE1, active compounds read low 1.01 | locus YGL253W, strain hxk2, active compounds read low 1.02 | locus YGR135W, strain pre9, active compounds read low 0.998 | locus YGR252W, strain gcn5, active compounds read low 0.935 | locus YHR013C, strain ard1, active compounds read low 1.07 | locus YHR027C, strain rpn1, active compounds read low 1.01 | locus YHR030C, strain SLT2, active compounds read low 1.01 | locus YHR079C, strain IRE1 (second series), active compounds read low 0.996 | locus YHR079C, strain IRE1, active compounds read low 1.04 | locus YHR094C, strain hxt1, active compounds read low 0.998 | locus YHR129C, strain ARP1, active compounds read low 1.01 | locus YHR142W, strain chs7, active compounds read low 1.03 | locus YHR200W, strain rpn10, active compounds read low 0.997 | locus YIL066C, strain RNR3, active compounds read low 1.02 | locus YIL073C, strain SPO22, active compounds read low 1.02 | locus YIL125W, strain kgd1, active compounds read low 1 | locus YIR030C, strain dcg1, active compounds read low 1.01 | locus YJL092W, strain hpr5, active compounds read low 1.03 | locus YJL095W, strain BCK1 (second series), active compounds read low 1.01 | locus YJL095W, strain BCK1, active compounds read low 1.01 and 1.02 | locus YJL115W, strain asf1, active compounds read low 1.03 | locus YJL129C, strain trk1, active compounds read low 1.06 | locus YJL134W, strain LCB3, active compounds read low 1.01 | locus YJL154C, strain vps35, active compounds read low 1.02 | locus YJL164C, strain tpk1, active compounds read low 1.02 | locus YJL166W, strain qcr8, active compounds read low 1.02 | locus YJL168C, strain set2, active compounds read low 0.994 | locus YJL187C, strain SWE1 (second series), active compounds read low 1.01 | locus YJR043C, strain POL32, active compounds read low 1 | locus YJR066W, strain TOR1, active compounds read low 0.975
